PubChem BioAssay
“And” between values parts separate entries of the source, which are not always exact repeats. Equal entries are not always repeated. Where a structure was tested more than once in an assay, its records may differ in their call. The source made the active and inactive calls.

What was measured:
[1] = small molecules captured by biotinylated probe aFSTL3 – biochemical, small-molecule microarray, fluorescence 635/667, stem cell growth factor project, primary screen (AID 1064); settings: higher = more signal;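 further: measures binding of the biotinylated anti-FSTL3 antibody to printed compounds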
[2] = binders from COS7 lysate, DM2A8 probe, primary screen, torsin A project, cell lysate, small-molecule microarray, fluorescence 635/667 (AID 1065); settings: higher = more signal, COS7 lysate expressing mutant human TOR1A
[3] = small molecules captured by biotinylated probe aFGF2 – biochemical, small-molecule microarray, fluorescence 635/667, stem cell growth factor project, primary screen (AID 1067); settings: higher = more signal;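 further: measures binding of biotinylated aFGF2 protein to printed compounds on slides; z-score merges feature fluorescence and signal-to-noise across triplicate slides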
[4] = small molecules captured by biotinylated probe aFGF10 – biochemical, small-molecule microarray, fluorescence 635/667, stem cell growth factor project, primary screen (AID 1071); settings: higher = more signal;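 further: score merges 667 nm spot intensity and signal to noise from triplicate slides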
[5] = biological target: Neurogenic locus notch homolog protein 2 (Homo sapiens) (UniProt Q04721); test: small molecules binding Notch2 protein – biochemical, small-molecule microarray, 635 nm fluorescence, stem cell growth factors, primary screen (AID 1073); settings: higher = more signal
[6] = biological target: Pro-neuregulin-1, membrane-bound isoform (Homo sapiens) (UniProt Q02297); test: small molecules binding neuregulin-1 protein – biochemical, small-molecule microarray, fluorescence 635/667, psychiatric disease protein project, primary screen (AID 1075); settings: NRG1 binding, 635 nm fluorescence, higher = more signal;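 further: score combines 667 nm spot fluorescence with signal to noise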
[7] = tested on: Neuregulin-1 EGF-like domain; test: small molecules binding NRG1 EGF domain – biochemical, small-molecule microarray, 635 nm fluorescence, primary screen (AID 1081); settings: higher = more signal;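 further: binding of the protein to compounds printed on small-molecule microarray slides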
[8] = FRG1 expression reporter modulators in myotubes – cell-based, C2C12 myotubes, firefly/Renilla luciferase, luminescence, FRG1 inhibition for FSHD, primary screen (AID 1084); settings: FRG1 promoter luciferase, higher = more signal, called active from +8 up or from −8 down
[9] = small molecules captured by biotinylated probe aFST – biochemical, small-molecule microarray, fluorescence 635/667, stem cell growth factor project, primary screen (AID 1086); settings: higher = more signal;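 further: score merges 667 nm fluorescence with signal-to-noise of each printed compound spot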
[10] = binders of probe aHhip on microarray, primary screen, stem cell growth factor project, biochemical, small-molecule microarray, fluorescence 635/667 (AID 1087); settings: higher = more signal;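 further: score merges spot fluorescence at 667nm with spot signal to noise ratio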
[11] = tested on: PRMT1 (protein arginine N-methyltransferase 1); test: small molecules binding arginine methyltransferase PRMT1 – biochemical, small-molecule microarray, 635 nm fluorescence, primary screen (AID 1088); settings: higher = more signal;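 further: binding of Prmt1 protein to compounds spotted on small-molecule microarray slides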
[12] = growth effects on S. cerevisiae YJM789 – YJM789 clinical isolate, OD600, 24 h, basal, primary screen (AID 1089); settings: higher = more signal, called active from +8 up or from −8 down;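 further: growth of clinical yeast isolate S. cerevisiae YJM 789 seeded 1000 cells per well; test concentration not given here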
[13] = S. pombe growth modifiers, basal conditions – strain 972, OD600, 24 h, no modulator, primary screen (AID 1090);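 further: basal condition with compound alone and no growth modifier present; test concentration not given here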; settings: S. pombe 972 growth, higher = more signal, called active from +8 up or from −8 down
[14] = budding yeast growth modifiers under rapamycin – strain BY4716, OD600, 96 h, primary screen (AID 1091); further: test concentration not given here; settings: S. cerevisiae BY4716 + rapamycin, higher = more signal, called active from +8 up or from −8 down
[15] = biological target: Torsin-1A-interacting protein 2 (Homo sapiens) (UniProt Q8NFQ8); test: small molecules binding lysate-expressed LULL1 – cell lysate, human LULL1 lysate, 635/667 nm fluorescence, primary screen (AID 1092); settings: small-molecule microarray, hLULL1 lysate binding, 635 nm fluorescence; higher = more signal;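 further: probe is lysate of COS7 cells overexpressing human LULL1; score merges per-feature 667 nm fluorescence with signal-to-noise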
[16] = optical density change of DRC41 E. coli – strain DRC41, OD650, 24 h, E. coli filamentation project, primary screen (AID 1093);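 further: MC1000 strain lacking acrAB efflux and sulA so SOS filamentation is blocked; test concentration not given here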; settings: E. coli DRC41 growth, higher = more signal, called active from +8 up or from −8 down
[17] = probe aLefty2 binding to arrayed compounds – biochemical, biotinylated probe, 635/667 nm fluorescence, primary screen (AID 1094); settings: small-molecule microarray, higher = more signal;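 further: score merges spot fluorescence near 667 nm with spot signal-to-noise ratio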
[18] = tested on: Noggin (protein binding on small-molecule microarray); test: small molecules binding Noggin protein – biochemical, 635/667 nm fluorescence, primary screen (AID 1095); settings: 635 nm fluorescence, higher = more signal;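 further: score merges 667 nm feature fluorescence with signal to noise over triplicate slides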
[19] = biological target: Neurogenic locus notch homolog protein 3 (Homo sapiens) (UniProt Q9UM47); test: small molecules binding NOTCH3 protein – biochemical, 635/667 nm fluorescence, primary screen (AID 1096); settings: small-molecule microarray, 635 nm fluorescence, higher = more signal
[20] = probe aEGFR binding to arrayed compounds – biochemical, biotinylated probe, 635/667 nm fluorescence, primary screen (AID 1097); settings: small-molecule microarray, higher = more signal;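 further: probe is a biotinylated anti-EGFR antibody binding compounds printed on slides; score combines fluorescence near 667 nm and signal to noise of each spot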

Torsin-1A-interacting protein 2 (Homo sapiens), sequence (Q8NFQ8 whole entry, looked up): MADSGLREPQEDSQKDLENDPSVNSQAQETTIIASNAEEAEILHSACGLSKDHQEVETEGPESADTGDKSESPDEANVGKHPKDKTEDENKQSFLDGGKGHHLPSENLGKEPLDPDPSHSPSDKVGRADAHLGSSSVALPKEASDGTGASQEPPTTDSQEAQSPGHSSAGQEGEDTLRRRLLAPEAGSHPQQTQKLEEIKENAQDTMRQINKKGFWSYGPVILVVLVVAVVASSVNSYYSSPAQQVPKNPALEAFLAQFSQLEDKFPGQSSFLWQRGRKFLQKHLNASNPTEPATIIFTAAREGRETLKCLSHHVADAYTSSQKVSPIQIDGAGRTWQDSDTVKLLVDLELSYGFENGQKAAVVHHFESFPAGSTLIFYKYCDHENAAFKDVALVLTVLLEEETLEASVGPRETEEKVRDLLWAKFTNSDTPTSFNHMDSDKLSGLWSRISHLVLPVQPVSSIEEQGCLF
Neurogenic locus notch homolog protein 2 (Homo sapiens), sequence (Q04721 whole entry, looked up, canonical isoform): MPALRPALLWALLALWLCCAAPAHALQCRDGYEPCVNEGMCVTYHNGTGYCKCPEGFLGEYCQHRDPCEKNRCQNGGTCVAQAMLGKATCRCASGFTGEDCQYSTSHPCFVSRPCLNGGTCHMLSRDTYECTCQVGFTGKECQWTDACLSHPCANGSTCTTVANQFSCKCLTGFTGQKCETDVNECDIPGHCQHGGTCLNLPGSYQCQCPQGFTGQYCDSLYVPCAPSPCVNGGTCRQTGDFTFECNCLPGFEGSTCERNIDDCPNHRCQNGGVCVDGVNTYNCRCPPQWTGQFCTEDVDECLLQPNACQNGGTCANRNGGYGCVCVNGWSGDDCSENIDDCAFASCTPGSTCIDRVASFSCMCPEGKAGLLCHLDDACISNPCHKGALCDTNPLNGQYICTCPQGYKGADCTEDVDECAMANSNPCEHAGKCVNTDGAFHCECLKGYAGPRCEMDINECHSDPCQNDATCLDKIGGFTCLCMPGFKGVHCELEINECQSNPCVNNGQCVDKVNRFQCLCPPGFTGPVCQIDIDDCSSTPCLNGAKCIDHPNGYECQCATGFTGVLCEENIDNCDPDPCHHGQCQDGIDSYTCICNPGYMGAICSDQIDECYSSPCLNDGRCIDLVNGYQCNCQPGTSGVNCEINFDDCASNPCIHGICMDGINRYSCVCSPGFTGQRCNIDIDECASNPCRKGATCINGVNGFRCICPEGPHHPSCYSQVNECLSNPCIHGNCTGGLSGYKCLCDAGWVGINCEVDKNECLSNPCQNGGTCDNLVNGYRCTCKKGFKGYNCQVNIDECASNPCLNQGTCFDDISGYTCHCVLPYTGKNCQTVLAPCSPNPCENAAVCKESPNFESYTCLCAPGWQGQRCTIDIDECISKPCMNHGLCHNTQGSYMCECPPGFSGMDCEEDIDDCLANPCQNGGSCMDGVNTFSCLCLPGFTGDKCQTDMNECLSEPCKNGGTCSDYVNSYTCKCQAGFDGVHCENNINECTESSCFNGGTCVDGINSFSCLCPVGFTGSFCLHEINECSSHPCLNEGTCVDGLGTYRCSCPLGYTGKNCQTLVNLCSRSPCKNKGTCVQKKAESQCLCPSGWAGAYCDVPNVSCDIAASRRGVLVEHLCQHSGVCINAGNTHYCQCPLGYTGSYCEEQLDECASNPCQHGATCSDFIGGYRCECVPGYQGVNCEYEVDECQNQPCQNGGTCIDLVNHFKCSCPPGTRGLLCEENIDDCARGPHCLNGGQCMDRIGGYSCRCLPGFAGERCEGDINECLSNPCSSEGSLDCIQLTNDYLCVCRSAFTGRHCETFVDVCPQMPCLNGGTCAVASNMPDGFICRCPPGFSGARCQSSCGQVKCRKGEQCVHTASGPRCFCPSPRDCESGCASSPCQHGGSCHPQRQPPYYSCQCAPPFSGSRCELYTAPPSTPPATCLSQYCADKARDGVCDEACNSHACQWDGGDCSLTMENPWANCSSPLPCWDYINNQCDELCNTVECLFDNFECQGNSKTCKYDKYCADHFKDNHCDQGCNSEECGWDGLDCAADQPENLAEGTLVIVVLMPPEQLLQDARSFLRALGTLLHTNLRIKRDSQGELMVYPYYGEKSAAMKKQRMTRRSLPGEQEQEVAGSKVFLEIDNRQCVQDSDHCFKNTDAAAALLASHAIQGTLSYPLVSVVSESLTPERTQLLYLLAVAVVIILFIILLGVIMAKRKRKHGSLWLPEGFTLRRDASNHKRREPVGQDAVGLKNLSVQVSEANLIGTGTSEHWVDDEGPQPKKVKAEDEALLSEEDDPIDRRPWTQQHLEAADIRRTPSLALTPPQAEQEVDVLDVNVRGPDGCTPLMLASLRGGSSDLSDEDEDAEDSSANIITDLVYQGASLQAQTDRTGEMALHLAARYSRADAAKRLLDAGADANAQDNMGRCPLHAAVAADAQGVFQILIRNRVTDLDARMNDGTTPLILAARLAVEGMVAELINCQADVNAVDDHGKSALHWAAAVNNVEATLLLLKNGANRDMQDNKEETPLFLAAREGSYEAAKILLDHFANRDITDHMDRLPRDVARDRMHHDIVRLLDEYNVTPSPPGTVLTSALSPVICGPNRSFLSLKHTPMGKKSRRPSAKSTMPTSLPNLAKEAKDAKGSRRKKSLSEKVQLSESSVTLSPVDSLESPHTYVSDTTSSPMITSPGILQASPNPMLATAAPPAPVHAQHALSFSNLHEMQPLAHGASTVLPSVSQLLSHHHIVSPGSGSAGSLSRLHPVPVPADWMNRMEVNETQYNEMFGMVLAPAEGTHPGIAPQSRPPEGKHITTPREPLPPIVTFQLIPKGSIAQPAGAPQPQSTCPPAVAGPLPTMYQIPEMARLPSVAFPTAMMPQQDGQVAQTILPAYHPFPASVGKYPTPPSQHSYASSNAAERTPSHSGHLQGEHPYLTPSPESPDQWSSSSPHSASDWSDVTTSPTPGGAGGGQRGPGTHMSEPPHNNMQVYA
Pro-neuregulin-1, membrane-bound isoform (Homo sapiens), sequence (Q02297 whole entry, looked up, the tested form may be a part, canonical isoform): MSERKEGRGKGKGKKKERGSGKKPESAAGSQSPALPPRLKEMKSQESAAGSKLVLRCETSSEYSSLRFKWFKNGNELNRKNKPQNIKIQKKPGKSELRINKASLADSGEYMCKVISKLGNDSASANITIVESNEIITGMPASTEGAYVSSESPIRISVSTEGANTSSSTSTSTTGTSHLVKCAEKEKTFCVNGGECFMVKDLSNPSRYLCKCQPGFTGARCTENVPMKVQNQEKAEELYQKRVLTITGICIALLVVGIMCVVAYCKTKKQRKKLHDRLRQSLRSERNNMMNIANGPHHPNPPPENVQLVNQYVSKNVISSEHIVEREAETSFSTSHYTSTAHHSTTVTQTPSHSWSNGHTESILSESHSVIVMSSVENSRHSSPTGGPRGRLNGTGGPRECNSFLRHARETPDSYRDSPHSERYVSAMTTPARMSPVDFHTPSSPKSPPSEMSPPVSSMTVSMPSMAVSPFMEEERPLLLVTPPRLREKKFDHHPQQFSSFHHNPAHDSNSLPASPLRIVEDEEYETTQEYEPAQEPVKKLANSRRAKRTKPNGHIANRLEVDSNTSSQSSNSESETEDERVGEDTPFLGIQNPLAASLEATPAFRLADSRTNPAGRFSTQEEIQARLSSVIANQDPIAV

| SMILES | composite z-score [1] | composite z-score [2] | composite z-score [3] | composite z-score [4] | composite z-score [5] | composite z-score [6] | composite z-score [7] | z-score [8] | composite z-score [9] | composite z-score [10] | composite z-score [11] | z-score [12] | z-score [13] | z-score [14] | composite z-score [15] | z-score [16] | composite z-score [17] | composite z-score [18] | composite z-score [19] | composite z-score [20] |
| --- | --- | --- | --- | --- | --- | --- | --- | --- | --- | --- | --- | --- | --- | --- | --- | --- | --- | --- | --- | --- |
| CO[C@@H]1C=CCC(=O)N2CCC[C@H]2C(=O)OC[C@H](C)C(=O)OC[C@H]1C | -0.368 | 1.3 | -0.0676 | 0.0525 | -0.244 | -0.226 | 1.07 | 0.0531 (inactive) | 0.191 | 0.501 | 0.59 | 0.741 (inactive) | -0.295 (inactive) | -0.606 (inactive) | -0.246 | 0.714 (inactive) | -0.0693 | 1.41 | -0.13 | 0.163 |
| C=CCN(C(=O)C1N(CCOCCO)C(=O)C2C(C(=O)O)C3C=CC21O3)C(C)(C)C (stereo not given) | 0.977 and 0.412 | -0.768 and -0.863 | -0.25 and -0.262 | -1.82 and -1.11 | -2.44 and -1.36 | -0.774 and -0.717 | -0.643 and -0.383 | 0.97 (inactive) and -0.383 (inactive) | -1.09 and -1.91 | -0.175 and 0.0156 | -1.26 and -0.124 | -0.419 (inactive) and -0.683 (inactive) | -0.378 (inactive) and -0.505 (inactive) | -0.357 (inactive) and -0.658 (inactive) | -1.29 and -1.44 | 0.389 (inactive) and 0.267 (inactive) | -0.251 and -0.197 | -2.02 and -1.83 | -1.49 and -0.757 | -0.323 and -0.241 |
| C=CCN(CCCCC)C(=O)C1N(c2ccc(CCO)cc2)C(=O)C2C(C(=O)O)C3C=CC21O3 (stereo not given) | -0.152 and 0.561 | -0.875 and -0.415 | -0.154 and -0.179 | -0.808 and -0.367 | -2.12 and -2.03 | -0.638 and -0.72 | -0.465 and -0.307 | 1.51 (inactive) and 1.3 (inactive) | -0.623 and -0.681 | -0.4 and -0.175 | -0.303 and -0.476 | 0.0099 (inactive) and -0.194 (inactive) | -0.804 (inactive) and 0.336 (inactive) | -0.231 (inactive) and -0.137 (inactive) | -0.379 and 0.173 | 0.287 (inactive) and 1.11 (inactive) | -0.0374 and 0.699 | -1.73 and -1.08 | -0.636 and -0.651 | -0.233 and -0.145 |
| CCC[C@@H]1C[C@@]1(CCC)[C@@H](NC(=O)c1ccc(-c2ccccc2)cc1)c1cccc(Cl)c1 | 2.36 and 0.236 | 0.995 and -0.712 | 0.736 and -0.171 | -0.636 and 0.226 | -1.01 and 1.53 | -0.612 and 1.2 | -0.62 and 1.11 | -1 (inactive) and 0.245 (inactive) | 1.96 and 0.48 | 2.73 and 0.663 | -0.13 and -0.434 | -0.173 (inactive) and 0.948 (inactive) | -12.7 (active) and 1.75 (inactive) | -0.86 (inactive) and 1.18 (inactive) | 0.678 and 3.32 | -1.33 (inactive) and -0.003 (inactive) | 1.07 and 0.266 | 0.191 and -0.508 | -0.585 and 0.419 | 0.78 and -0.0975 |
| C[C@@H]1CC[C@H]2C(=O)O[C@H](CN=[N+]=[N-])CN2[C@H]1c1ccc(Br)cc1 | -0.0927 and -0.0564 | 0.622 and 0.269 | -0.158 and -0.187 | -0.12 and -0.336 | -0.321 and -0.635 | -0.198 and 0.292 | -0.238 and -0.279 | -0.492 (inactive) and -0.161 (inactive) | 0.3 and -0.405 | -0.0657 and -0.0618 | 0.692 and 0.323 | -0.471 (inactive) and 0.113 (inactive) | -16.7 (active) and -14.3 (active) | -2.15 (inactive) and -0.441 (inactive) | 0.359 and -0.0523 | -0.548 (inactive) and 0.433 (inactive) | -0.245 and -0.0174 | 0.366 and 0.115 | -0.105 and -1.06 | 0.0172 and -0.252 |
| CCOC(=O)C[C@H]1[C@H](OC(=O)c2ccccc2-c2ccccc2)[C@@H](NC(=O)Cc2ccc(OC)cc2)c2cc(OCCCO)ccc2N1C(=O)Cc1ccc(OC)cc1 | 0.169 and 0.18 | 0.22 and 0.0916 | 0.0811 and -0.0737 | 0.473 and -0.0644 | -0.386 and -0.0483 | 0.621 and -0.428 | 0.927 and -0.835 | -0.848 (inactive) and -0.382 (inactive) | 0.492 and 0.0474 | -0.0994 and -0.199 | 0.407 and -0.949 | -0.0142 (inactive) and -0.0701 (inactive) | -0.572 (inactive) and 0.18 (inactive) | 0.843 (inactive) and 0.39 (inactive) | 1.46 and -0.199 | 2.39 (inactive) and -0.335 (inactive) | 0.139 and -0.176 | 0.0766 and -0.182 | 0.784 and -0.204 | 0.0084 and -0.142 |
| CC(CO)N1C(=O)[C@@H]2C3C(=O)OCCC=C[C@H]3OC23C=CCN(c2ccc(Cl)cc2)C(=O)[C@@H]13 (stereo not given in full) | 0.982 and -0.0072 | -0.821 and -1.3 | -0.0959 and -0.159 | -0.556 and -0.282 | -0.709 and 0.149 | -0.618 and 2 | 0.923 and 1.44 | 0.741 (inactive) and 1.08 (inactive) | -0.91 and 0.118 | 0.0053 and 0.0092 | -1.06 and 1.32 | 1.37 (inactive) and -1.45 (inactive) | 0.628 (inactive) and -1.21 (inactive) | 0.872 (inactive) and -0.713 (inactive) | -0.81 and 3.57 | 0.226 (inactive) and -0.379 (inactive) | 0.149 and -0.0998 | -2.2 and -0.556 | -1.43 and 0.107 | -0.186 and -0.0788 |
| CC(C)=CCCC(C)=CCON=C1C[C@@H](O)[C@@H](O)[C@@H]2[C@@H]3C(=O)N([C@@H](C)c4ccccc4)C(=O)[C@@H]3CC[C@H]12 | -0.372 | 0.384 | -0.044 | 0.573 | 0.744 | 1.13 | 0.751 | -0.763 (inactive) | 0.503 | 0.0627 | 1.13 | -1.23 (inactive) | -0.846 (inactive) | -0.989 (inactive) | 2.28 | -1.39 (inactive) | -0.0991 | 0.454 | 0.492 | -0.162 |
